Hit rate of the full screen: of about 39,000 compounds, about 1,500 (3.8%) were called active. The full list was thinned out, with actives kept by preference.

In the assay the test system is HSkMC (human skeletal muscle cells). Kind of assay: cytotoxicity call (relative viability < 0.9). The settings on record: 10 µM.
`C[C@H]1CN([C@@H](C)CO)C(=O)Cc2cc(NS(=O)(=O)c3cn(C)cn3)ccc2O[C@H]1CN(C)Cc1ccccc1`: the cytotoxicity call was “inactive”.
As for `C[C@@H]1CN([C@H](C)CO)C(=O)Cc2cc(NC(=O)Cc3ccccc3)ccc2O[C@@H]1CN(C)Cc1ccc(Cl)c(Cl)c1`, the cytotoxicity call is “active”.
To `Cc1ccc(S(=O)(=O)N(C)C[C@H]2Oc3ccc(NS(=O)(=O)c4ccc(F)cc4)cc3C(=O)N([C@@H](C)CO)C[C@H]2C)cc1` belongs “inactive”; to `C[C@H]1CN([C@@H](C)CO)C(=O)c2cccc(NC(=O)Nc3ccccc3)c2O[C@H]1CN(C)Cc1ccc(Cl)c(Cl)c1`, “inactive”; to `C[C@H]1CCCCO[C@@H](CN(C)C(=O)Nc2ccc(C(F)(F)F)cc2)[C@@H](C)CN([C@@H](C)CO)C(=O)c2cc(NS(C)(=O)=O)ccc2O1`, “inactive”.
On to `C[C@@H]1CN([C@H](C)CO)C(=O)c2cc(NC(=O)Nc3cccc4ccccc34)ccc2O[C@@H](C)CCCCO[C@@H]1CN(C)C(=O)C1CCCCC1`, for which the cytotoxicity call was “inactive”.
Regarding `CCOC(=O)CCCCCCCCCCCC[C@@H]1C=CCC1`, the cytotoxicity call is “inactive”.
Regarding `C[C@H](CO)N1C[C@H](C)[C@@H](CN(C)Cc2ccc(Cl)c(Cl)c2)Oc2ccc(NC(=O)NC3CCCCC3)cc2CC1=O`, the cytotoxicity call was “inactive”.
For the molecule `COc1cccc(NC(=O)N(C)C[C@H]2Oc3cc(C#Cc4ccncc4)ccc3S(=O)(=O)N([C@@H](C)CO)C[C@H]2C)c1`, the cytotoxicity call was “inactive”.
To `C[C@H]1CN([C@@H](C)CO)C(=O)c2cccc(NC(=O)Nc3ccc(C(F)(F)F)cc3)c2O[C@@H]1CN(C)Cc1ccccc1` belongs “active”; to `CC(C)NC(=O)N(C)C[C@@H]1Oc2ccc(NC(=O)Cc3ccccc3)cc2C(=O)N([C@@H](C)CO)C[C@H]1C`, “inactive”; to `Cc1ccc(S(=O)(=O)N(C)C[C@@H]2Oc3ccc(NS(=O)(=O)c4cn(C)cn4)cc3C(=O)N([C@@H](C)CO)C[C@@H]2C)cc1`, “inactive”.
In the case of `N=C(N)N.O=C(O)O`, the cytotoxicity call was “inactive”.
For `C[C@@H]1CCCCO[C@H](CN(C)Cc2ccc(C(=O)O)cc2)[C@@H](C)CN([C@@H](C)CO)C(=O)c2cc(NC(=O)Nc3cccc4ccccc34)ccc2O1`, the cytotoxicity call was “inactive”.
The result for `COCC#Cc1ccc2c(c1)O[C@H](CN(C)S(=O)(=O)c1cccc(F)c1)[C@@H](C)CN([C@@H](C)CO)S2(=O)=O` reads “inactive”; that for `C[C@@H]1CN([C@H](C)CO)C(=O)c2c(c3ccccc3n2C)-c2ccccc2CO[C@H]1CN(C)Cc1ccccc1`, “active”.
Consider `C[C@@H]1CN([C@H](C)CO)C(=O)Cc2cc(NC(=O)CCN3CCOCC3)ccc2O[C@H]1CN(C)S(=O)(=O)c1ccc(Cl)cc1`, for which the cytotoxicity call was “inactive”.
To `Cc1noc(C)c1NC(=O)N(C)C[C@@H]1Oc2c(NS(C)(=O)=O)cccc2C(=O)N([C@H](C)CO)C[C@H]1C` belongs “inactive”; to `COc1ccc2c3c([nH]c2c1)[C@@H](CO)N(C[C@]13CCN(CC1)C(=O)Nc1ccc(cc1)F)C(=O)c1ccc(cc1)F`, “inactive”.
As for `COc1ccccc1C(=O)Nc1ccc2c(c1)C(=O)N(C)[C@@H]1CC[C@@H](CC(=O)NCc3ccc(Cl)c(Cl)c3)O[C@H]1CO2`, the cytotoxicity call was “active”.
To `C[C@H]1CN([C@@H](C)CO)C(=O)Cc2cc(NC(=O)CCCCCC(=O)Nc3ccccc3N)ccc2O[C@H]1CN(C)Cc1ccc(-c2ccccc2)cc1` belongs “inactive”.
For `Cc1ccc(S(=O)(=O)N(C)C[C@@H]2Oc3c(NC(=O)Nc4ccc(C(F)(F)F)cc4)cccc3C(=O)N([C@@H](C)CO)C[C@H]2C)cc1`, the cytotoxicity call was “inactive”.
The result for `C[C@H]1CN([C@@H](C)CO)C(=O)Cc2cc(NC(=O)Cc3ccccc3)ccc2O[C@@H]1CN(C)Cc1ccc(C(F)(F)F)cc1` reads “active”; that for `Nc1nc(=O)c2[nH]c(=O)cnc2[nH]1`, “inactive”.
With `COc1ccc(CN(C)C[C@H]2Oc3c(NC(=O)c4ccc(-c5nccs5)cc4)cccc3C(=O)N([C@H](C)CO)C[C@H]2C)cc1`, the cytotoxicity call was “inactive”.
For the molecule `C[C@@H]1CN([C@@H](C)CO)C(=O)c2cc(NS(=O)(=O)c3cccs3)ccc2O[C@@H](C)CCCCO[C@H]1CN(C)Cc1ccccc1`, the cytotoxicity call was “inactive”.
For `Cc1noc(C)c1S(=O)(=O)Nc1ccc2c(c1)C(=O)N([C@@H](C)CO)C[C@H](C)[C@H](CN(C)Cc1ccccc1)O2`, the cytotoxicity call is “inactive”.
Turning to `Cc1noc(C)c1NC(=O)Nc1ccc2c(c1)CC(=O)N([C@H](C)CO)C[C@H](C)[C@H](CN(C)Cc1ccc(C(F)(F)F)cc1)O2`, the cytotoxicity call was “inactive”.
For `COc1ccc(NC(=O)Nc2ccc3c(c2)C(=O)N([C@@H](C)CO)C[C@@H](C)[C@H](CN(C)S(=O)(=O)c2ccc(Cl)cc2)OCCCC[C@@H](C)O3)cc1`, the cytotoxicity call is “inactive”.
As for `C[C@H]1CN([C@@H](C)CO)S(=O)(=O)c2ccc(C#Cc3cccc(F)c3)cc2O[C@@H]1CN(C)S(=O)(=O)c1cn(C)cn1`, the cytotoxicity call was “inactive”.
Regarding `COc1ccc(CCNS(=O)(=O)c2cn(C)c(=O)n(C)c2=O)cc1`, the cytotoxicity call was “inactive”.
For `O=C1[C@@H]2[C@H](C(=O)N1c1ccccc1)C13COC[C@H](c4ccccc4)N1C(=O)C2(C(=O)NCc1ccccc1)O3` (stereo partly drawn), the cytotoxicity call was “inactive”.
Turning to `CO[C@@H]1CN(C)C(=O)c2ccc(NC(=O)C3CC3)cc2OC[C@@H](C)N(C(=O)Cc2ccccn2)C[C@@H]1C`, the cytotoxicity call was “inactive”.
For the molecule `C[C@@H]1CN([C@@H](C)CO)C(=O)c2c(c3ccccc3n2C)-c2ccccc2CO[C@@H]1CN(C)Cc1ccc(-c2ccccc2)cc1`, the cytotoxicity call is “active”.
As for `CC(C)NC(=O)Nc1ccc2c(c1)C(=O)N([C@H](C)CO)C[C@@H](C)[C@@H](CN(C)Cc1ccc3c(c1)OCO3)O2`, the cytotoxicity call is “inactive”.
The result for `C=CCC[C@H](Cc1ccc(F)cc1)C(=O)O[C@H](CNC(=O)[C@H](CC=C)CC(=O)N(CCO)Cc1ccccc1)c1ccccc1` reads “inactive”; that for `CO[C@@H]1CN(C)C(=O)c2ccc(NC(=O)NC(C)C)cc2OC[C@@H](C)N(Cc2ccc(-c3ccccn3)cc2)C[C@H]1C`, “inactive”.
Regarding `C[C@@H]1CCCCO[C@H](CN(C)C(=O)Nc2cccc3ccccc23)[C@H](C)CN([C@H](C)CO)C(=O)c2cc(NC(=O)C3CCCCC3)ccc2O1`, the cytotoxicity call was “inactive”.
`O=C1NCCCc2occc21`: the cytotoxicity call is “inactive”.
With `CC[C@@H]1COCCC(=O)N1`, the cytotoxicity call was “inactive”.
Take `O=C(C[C@@H]1C[C@H]2c3cc(NC(=O)Nc4ccc(C(F)(F)F)cc4)ccc3O[C@H]2[C@H](CO)O1)NCc1cc(F)ccc1F`: the cytotoxicity call is “inactive”.
The result for `C/C=C/c1ccc2c(c1)O[C@H](CN(C)Cc1ccc(C(=O)O)cc1)[C@H](C)CN([C@@H](C)CO)S2(=O)=O` reads “inactive”; that for `COc1ccc(CN(C)C[C@H]2Oc3c(NC(=O)Nc4ccc(C(F)(F)F)cc4)cccc3C(=O)N([C@H](C)CO)C[C@H]2C)cc1`, “inactive”; that for `COc1ccc(S(=O)(=O)Nc2ccc3c(c2)CC(=O)N([C@@H](C)CO)C[C@H](C)[C@@H](CN(C)S(=O)(=O)c2cn(C)cn2)O3)cc1`, “inactive”.
For the molecule `O=C(O)c1cc2sccc2s1`, the cytotoxicity call was “inactive”.
To `C[C@H](CO)N1C[C@H](C)[C@H](CN(C)C(=O)Nc2cccc3ccccc23)Oc2c(NS(=O)(=O)c3ccc(F)cc3)cccc2C1=O` belongs “active”; to `C[C@@H]1CN([C@@H](C)CO)C(=O)c2cc(NC(=O)Nc3cccc4ccccc34)ccc2O[C@@H](C)CCCCO[C@@H]1CN(C)Cc1ccc2c(c1)OCO2`, “inactive”.
The result for `CO[C@H](CN(C)S(=O)(=O)c1ccc(C)cc1)[C@H](C)CN([C@@H](C)CO)S(=O)(=O)c1cccc(Cl)c1` reads “inactive”; that for `COc1ccc(S(=O)(=O)N(C)C[C@H]2Oc3ccc(NC(=O)C4CC4)cc3CC(=O)N([C@H](C)CO)C[C@H]2C)cc1`, “inactive”; that for `C[C@H]1CN([C@@H](C)CO)C(=O)Cc2cc(NC(=O)Nc3ccc(F)cc3)ccc2O[C@@H]1CN(C)Cc1ccc(C(F)(F)F)cc1`, “inactive”.
As to `C[C@@H]1CN([C@@H](C)CO)C(=O)c2cc(NC(=O)Nc3ccc(C(F)(F)F)cc3)ccc2O[C@H]1CN(C)Cc1ccc(Cl)c(Cl)c1`, the cytotoxicity call was “inactive”.
For `CN1CCN(C(=O)[C@@H]2[C@@H](CO)[C@@H]3Cn4c(cccc4=O)[C@H]2N3S(=O)(=O)c2ccccc2F)CC1`, the cytotoxicity call was “inactive”.
Consider `C[C@@H]1CN([C@H](C)CO)C(=O)Cc2cc(NC(=O)c3ccncc3)ccc2O[C@@H]1CN(C)Cc1ccc(C(=O)O)cc1`, for which the cytotoxicity call is “inactive”.
The result for `C[C@@H]1CCCCO[C@@H](CN(C)C(=O)Nc2ccc(C(F)(F)F)cc2)[C@@H](C)CN([C@H](C)CO)C(=O)c2cc(NS(=O)(=O)c3ccc(Cl)cc3)ccc2O1` reads “inactive”.
To `COc1ccc(CN(C)C[C@@H]2OCCCC[C@@H](C)Oc3ccc(NC(=O)Nc4cccc5ccccc45)cc3C(=O)N([C@H](C)CO)C[C@H]2C)cc1` belongs “active”; to `C[C@@H]1CN([C@@H](C)CO)C(=O)Cc2cc(NC(=O)NC3CCCCC3)ccc2O[C@@H]1CN(C)C(=O)Nc1cccc2ccccc12`, “inactive”.
As to `O=c1cc(-c2ccccc2)[nH]c(=O)[nH]1`, the cytotoxicity call is “inactive”.
On to `Cc1ccc(S(=O)(=O)N(C)C[C@H]2Oc3ccc(N(C)C)cc3CC(=O)N([C@H](C)CO)C[C@@H]2C)cc1`, for which the cytotoxicity call was “inactive”.
In the case of `CN(C)CCCCCCNC(=O)[C@@H]1C[C@@H]2C(=O)NCC(=O)N2[C@@H]1c1cccc(OCCO)c1`, the cytotoxicity call is “inactive”.
The result for `C[C@@H]1CN([C@@H](C)CO)C(=O)c2cccc(NC(=O)Nc3cccc4ccccc34)c2O[C@@H]1CN(C)S(=O)(=O)c1cccs1` reads “inactive”.
The result for `C[C@@H]1CCCCO[C@@H](CN(C)Cc2ccc(Cl)c(Cl)c2)[C@@H](C)CN([C@H](C)CO)C(=O)c2cc(NC(=O)Nc3ccccc3)ccc2O1` reads “inactive”.
In the case of `C[C@H](CO)N1C[C@H](C)[C@@H](CN(C)Cc2ccncc2)Oc2ccc(NC(=O)Nc3ccc(C(F)(F)F)cc3)cc2CC1=O`, the cytotoxicity call was “active”.
As for `C[C@@H]1CCCCO[C@@H](CN(C)C(=O)Cc2ccccc2)[C@@H](C)CN([C@H](C)CO)C(=O)c2cc(NC(=O)c3ccccc3)ccc2O1`, the cytotoxicity call is “inactive”.

(Values after the antibiotic and cytotoxicity screens of Wong et al. (2023).)
